Laboratory results as given in PubChem BioAssay (NCI).
The panel holds about 79,000 compounds, 15% with a hit somewhere; the sample as a whole holds those more often. A number with no mark means an inactive call. The source made the active and inactive calls. No stated cut-off is given here; in the data, active means growth inhibition above about 70%; inactive means the rest.

Legend:
[1] = NCI Yeast Anticancer Drug Screen. Data for the rad50 strain (AID 155);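 further: 0% = growth of vehicle-only cultures of the same strain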; details: S. cerevisiae rad50 strain growth inhibition, hits give high values
Method in brief: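 Yeast carrying a defined DNA repair defect were exposed to test compounds, and growth was compared with vehicle-treated controls to give percent inhibition.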

[2] = NCI Yeast Anticancer Drug Screen. Data for the mec2-1 strain (AID 157); details: S. cerevisiae mec2-1 strain, hits give high values
Method in brief: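 Yeast mec2-1 mutant treated with compound. Readout: growth inhibition vs vehicle controls.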

[3] = NCI Yeast Anticancer Drug Screen. Data for the sgs1 mgt1 strain (AID 161);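 further: 0% = growth of cultures given vehicle only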; details: S. cerevisiae sgs1 mgt1 strain, hits give high values
Method in brief: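 Inhibition of yeast growth, normalised to vehicle-treated controls, is reported for a strain bearing genetic alterations in DNA damage repair.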

[4] = NCI Yeast Anticancer Drug Screen. Data for the cln2 rad14 strain (AID 165);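 further: 0% = growth equal to vehicle treated cultures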; details: S. cerevisiae cln2 rad14 strain, hits give high values
Method in brief: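 cln2 rad14 yeast strain; compound exposure; growth inhibition read vs vehicle controls.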

[5] = NCI Yeast Anticancer Drug Screen. Data for the bub3 strain (AID 167); details: S. cerevisiae bub3 mutant strain, hits give high values
Method in brief: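 Compounds were applied to a genetically altered yeast strain carrying a cell-cycle control defect. Growth inhibition was scored against vehicle-treated controls.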

[6] = NCI Yeast Anticancer Drug Screen. Data for the mlh1 rad18 strain (AID 175); details: S. cerevisiae mlh1 rad18 strain growth inhibition, hits give high values
Method in brief: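 Yeast w/ defined DNA-repair lesions; compound exposure; growth vs vehicle controls → % inhibition.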

[7] = at 5.0 µM (retest, dose inferred, filed as 0.5)
[8] = at 50.0 µM (retest, dose inferred, filed as 5.0)

Compound | growth inhibition [1, 7] | growth inhibition [1, 8] | growth inhibition ([1]; at 50.0 µM) | growth inhibition [2, 7] | growth inhibition [2, 8] | growth inhibition ([2]; at 50.0 µM) | growth inhibition [3, 7] | growth inhibition [3, 8] | growth inhibition ([3]; at 50.0 µM) | growth inhibition [4, 7] | growth inhibition [4, 8] | growth inhibition ([4]; at 50.0 µM) | growth inhibition [5, 7] | growth inhibition [5, 8] | growth inhibition ([5]; at 50.0 µM) | growth inhibition [6, 7] | growth inhibition [6, 8] | growth inhibition ([6]; at 50.0 µM)
CCCCC(O)(c1ccccc1)C(O)(c1ccccc1)c1c(F)c(F)c(F)c(F)c1F (stereo not given) | 17% | 99% (active) | 81.1% (active) | -3% | 99% (active) | 96.6% (active) | -5% | 98% (active) | 99% (active) | 1% | 98% (active) | 97.3% (active) | -8% | 96% (active) | 98.6% (active) | -4% | 99% (active) | 97.2% (active)
Cc1ccc(SCC#CC#CCS(=O)c2ccc(C)cc2)cc1 (stereo not given) | 100% (active) | 98% (active) | 98.3% (active) | 87% (active) | 99% (active) | 98.5% (active) | 100% (active) | 99% (active) | 97.8% (active) | 44% | 98% (active) | 98% (active) | 82% (active) | 98% (active) | 97% (active) | 97% (active) | 98% (active) | 97.6% (active)
OC(CCl)c1ccc2ccc3c(c2c1)Nc1ccccc1S3 (stereo not given) | 0% | 80% (active) | 80.4% (active) | -1% | 88% (active) | 97.2% (active) | 2% | 83% (active) | 97.2% (active) | -1% | 75% (active) | 78.8% (active) | 4% | 87% (active) | 87.9% (active) | -1% | 86% (active) | 96.5% (active)
N#CN1CCCC(O)c2sc3ccccc3c2CC1 (stereo not given) | 3% | 9% | 56.4% | 1% | 17% | 11.5% | 1% | 3% | 38.9% | 3% | -7% | 9.85% | -2% | 1% | 7.3% | -1% | -1% | -0.65%
CN=c1sc2c(n1C)C(=O)c1ccccc1C2=O | 26% | 48% | 82.6% (active) | 17% | 40% | 75.7% (active) | 31% | 49% | 87.8% (active) | 21% | 23% | 25.6% | 28% | 64% | 65.9% | 23% | 54% | 80.8% (active)
CC(CC(C)[C@H]1CCC2[C@H]3C(CC[C@@]21C)[C@@]1(C)CCC(O)C[C@H]1C[C@@H]3O)C(=O)O (stereo not given in full) | 10% | 97% (active) | 98.4% (active) | -7% | 98% (active) | 97.5% (active) | -4% | 97% (active) | 98.7% (active) | -4% | 99% (active) | 97.1% (active) | -20% | 98% (active) | 99% (active) | 14% | 98% (active) | 98.2% (active)
CN(/N=C\c1ccc2ccccc2c1)C1=NCCCN1 | 97% (active) | 68% | 56.8% | 99% (active) | 67% | 33.6% | 98% (active) | 56% | 49.6% | 97% (active) | 66% | 7.7% | 98% (active) | 96% (active) | 99.2% (active) | 97% (active) | 79% (active) | 60.9%
O=S(=O)(c1ccc2c(c1)CCCN2)N1CCC[C@H]2CCCC[C@@H]21 | 7% | 94% (active) | 95.3% (active) | -2% | 96% (active) | 96.8% (active) | 0% | 95% (active) | 97.1% (active) | 32% | 94% (active) | 95.5% (active) | 14% | 96% (active) | 98.2% (active) | 11% | 93% (active) | 95% (active)
O=[N+]([O-])c1ccc2c(c1)Cc1cc(Cl)ccc1-2 | 7% | 6% | 14.1% | 2% | 5% | -13.9% | 1% | -2% | -11.4% | -5% | 3% | 81.4% (active) | 4% | 7% | -14.3% | 6% | 5% | 46.1%
COC(=O)[C@@]12OC[C@]34[C@H]([C@@H](O)[C@@H]1O)[C@@]1(C)CC(=O)C(OC(=O)CC(=O)OC5=C(C)[C@@H]6C[C@H]7OC(=O)[C@H](OC(=O)/C=C(\C)C(C)C)[C@H]8[C@]9(C(=O)OC)OC[C@]78[C@H]([C@@H](O)[C@@H]9O)[C@@]6(C)CC5=O)=C(C)[C@@H]1C[C@H]3OC(=O)[C@H](OC(=O)/C=C(\C)C(C)C)[C@@H]24 | 45% | 98% (active) | 90.3% (active) | 43% | 99% (active) | 92.3% (active) | 42% | 98% (active) | 92.5% (active) | 49% | 98% (active) | 89.6% (active) | 57% | 99% (active) | 92.2% (active) | 58% | 97% (active) | 84.5% (active)
